Laboratory results published in PubChem BioAssay (NCI).
This is part of a sample that, as a whole, favours compounds with a hit. Of some 79,000 tested, about 15% had one in any assay. Values without a mark were called inactive. Active and inactive are the calls of the source. Rule as the data show it: active = growth inhibition above about 70%; inactive = the rest.

Assay: NCI Yeast Anticancer Drug Screen. Data for the cln2 rad14 strain (AID 165);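 also: 0% = growth equal to vehicle treated cultures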
Conditions: S. cerevisiae cln2 rad14 strain, at 50.0 µM (retest, dose inferred, filed as 5.0), active compounds read high
Summary of the method: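 The screen exposed genetically defined yeast (cln2 rad14) to test compounds and scored growth inhibition relative to vehicle-treated controls.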

Compound	growth inhibition
Nc1ncnc(N2CCOCC2)c1N	2%
CN(C)c1ccc2c(NCCCCCCNc3ccnc4cc(N(C)C)ccc34)ccnc2c1	92% (active)
CC(C)N=Cc1cc(Br)cc(Br)c1O.CC(C)N=Cc1cc(Br)cc(Br)c1O.[Co]	99% (active)
O=C1c2ccc(O)cc2C(=O)c2c1ccc(O)c2O	73% (active)
COc1cc2c[n+](C)c3c4cc(OC)c(OCc5ccccc5)cc4c(OCc4ccccc4)cc3c2cc1OC	91% (active)
O=C(Nc1ccc(Cl)cc1)OCC1C2C=CC(C2)C1CO (stereo not given)	89% (active)
Cn1nc(-c2ccccc2NC(=O)C(F)(F)F)c(=O)n(C)c1=S	14%
OCc1c2c(cc3c1CC1(C3)Cc3cc4c(c(CO)c3C1)CCC4)CCC2	97% (active)
O=C(C[n+]1ccccc1)N=N/C(C(=O)Nc1c(Cl)c(O)c2ccccc2c1O)=C1/C(=O)Oc2cc(O)ccc2C1=O	96% (active)
Cc1cc(Cl)c(O)c(-c2cc(-c3ccccc3O)c(C#N)c(N)n2)c1	65%
CCCCNc1ncc(OCC)c(NCCCC)n1	4%
C#CCCCCCOC(=O)c1cc([N+](=O)[O-])cc([N+](=O)[O-])c1	98% (active)
C=C(C)C1(C(=O)OCC(Cl)(Cl)Cl)NC(=O)C(NC(=O)COc2ccccc2)=CO1 (stereo not given)	31%
Cc1ccc(SCC#CC#CCS(=O)c2ccc(C)cc2)cc1 (stereo not given)	98% (active)
CCCCCCCCCCCCCCCC1C(N)C(=O)N(C)N1C (stereo not given)	94% (active)
O=c1c(O)cc2c(O)oc3c(=O)c(O)c(O)c4c(O)oc1c2c43	90% (active)
CCCCN(CCCC)CCNc1ccc(NS(=O)(=O)c2ccccc2)c2sc3ccccc3c(=O)c12	96% (active)
CCOC(=O)CC(N)CC(=O)OCC	-53%
O=c1cc(Cl)c(Cl)nn1-c1ccccc1	60%
CC(=O)Nc1ccc(-c2ccccc2)cc1[N+](=O)[O-]	-7%

Compound	growth inhibition
O=C1OC(c2ccccc2)N/C1=C\c1ccc2c(c1)OCO2 (stereo not given)	21%
CCOc1c(N=Nc2ccc(Cl)cc2)c(-c2ccccc2)nn1C(=S)S	92% (active)
BrCN(CBr)c1ccc2c(c1)Cc1cc(Br)ccc1-2	11%
COc1cc(NCCCCCCCC2CCCCN2)c2ncccc2c1 (stereo not given)	94% (active)
Cc1cc(Br)cc(C)c1NC(=O)C(=O)C(C(=O)c1ccc2ccccc2c1)C1OC(=O)c2ccccc21 (stereo not given)	-14%
O=Cc1cc2c(s1)C(=O)c1sccc1C2=O	97% (active)
C=C1CC2(CC(C(C)C)CCC2C)OC1=O (stereo not given)	57%
CCSC(=Nc1nc2ccc(NC(C)=O)cc2s1)SCC	83% (active)
CCOc1ccc2c(c1)n([O-])c1cc(Br)ccc1[n+]2=O	90% (active)
CCCCC(CCCC)=NNC(=S)SC	17%
COc1ccc2c(c1)CCc1c(CO)c(COC(=O)NC(C)C)n(C)c1-2	85% (active)
CSc1cc2c(cc1N)Cc1ccccc1-2	50%
O=C1C=C(c2ccccc2)OC(c2ccccc2)C1 (stereo not given)	-67%
CCOc1ccc2nc([NH-])sc2c1.CCOc1ccc2nc([NH-])sc2c1.[Cl][Pt+2][Cl]	-7%
Cc1nc2c(Cl)nc(Cl)nc2s1	97% (active)
Cc1cc(O)n(Cc2ccccc2)c(=O)c1	-45%
NCCC1=CCCCC1	96% (active)
CCOC(=O)/C(=C\n1c(=O)sc2ccccc21)C(=O)c1ccccc1	26%
Cc1ccc(S(=O)(=O)Nc2ccccc2C=O)cc1	50%
CC1COC(c2cn[nH]c2C(N)=O)C1O (stereo not given)	-18%

Same assay, conditions: S. cerevisiae cln2 rad14 strain, at 50.0 µM, active compounds read high

Compound	growth inhibition
Nc1ncnc(N2CCOCC2)c1N	83.8% (active)
CN(C)c1ccc2c(NCCCCCCNc3ccnc4cc(N(C)C)ccc34)ccnc2c1	29.4%
CC(C)N=Cc1cc(Br)cc(Br)c1O.CC(C)N=Cc1cc(Br)cc(Br)c1O.[Co]	65%
O=C1c2ccc(O)cc2C(=O)c2c1ccc(O)c2O	41.3%
COc1cc2c[n+](C)c3c4cc(OC)c(OCc5ccccc5)cc4c(OCc4ccccc4)cc3c2cc1OC	96.6% (active)
O=C(Nc1ccc(Cl)cc1)OCC1C2C=CC(C2)C1CO (stereo not given)	66.5%
Cn1nc(-c2ccccc2NC(=O)C(F)(F)F)c(=O)n(C)c1=S	33.6%
OCc1c2c(cc3c1CC1(C3)Cc3cc4c(c(CO)c3C1)CCC4)CCC2	46.4%
O=C(C[n+]1ccccc1)N=N/C(C(=O)Nc1c(Cl)c(O)c2ccccc2c1O)=C1/C(=O)Oc2cc(O)ccc2C1=O	68.5%
Cc1cc(Cl)c(O)c(-c2cc(-c3ccccc3O)c(C#N)c(N)n2)c1	69.4%
CCCCNc1ncc(OCC)c(NCCCC)n1	42.6%
C#CCCCCCOC(=O)c1cc([N+](=O)[O-])cc([N+](=O)[O-])c1	98.1% (active)
C=C(C)C1(C(=O)OCC(Cl)(Cl)Cl)NC(=O)C(NC(=O)COc2ccccc2)=CO1 (stereo not given)	61.1%
Cc1ccc(SCC#CC#CCS(=O)c2ccc(C)cc2)cc1 (stereo not given)	98% (active)
CCCCCCCCCCCCCCCC1C(N)C(=O)N(C)N1C (stereo not given)	88% (active)
O=c1c(O)cc2c(O)oc3c(=O)c(O)c(O)c4c(O)oc1c2c43	50.3%
CCCCN(CCCC)CCNc1ccc(NS(=O)(=O)c2ccccc2)c2sc3ccccc3c(=O)c12	93.3% (active)
CCOC(=O)CC(N)CC(=O)OCC	-4.7%
O=c1cc(Cl)c(Cl)nn1-c1ccccc1	71.8% (active)
CC(=O)Nc1ccc(-c2ccccc2)cc1[N+](=O)[O-]	-113%

Compound	growth inhibition
O=C1OC(c2ccccc2)N/C1=C\c1ccc2c(c1)OCO2 (stereo not given)	3.55%
CCOc1c(N=Nc2ccc(Cl)cc2)c(-c2ccccc2)nn1C(=S)S	91.5% (active)
BrCN(CBr)c1ccc2c(c1)Cc1cc(Br)ccc1-2	-1.35%
COc1cc(NCCCCCCCC2CCCCN2)c2ncccc2c1 (stereo not given)	96.5% (active)
Cc1cc(Br)cc(C)c1NC(=O)C(=O)C(C(=O)c1ccc2ccccc2c1)C1OC(=O)c2ccccc21 (stereo not given)	70% (active)
O=Cc1cc2c(s1)C(=O)c1sccc1C2=O	91.7% (active)
C=C1CC2(CC(C(C)C)CCC2C)OC1=O (stereo not given)	19.6%
CCSC(=Nc1nc2ccc(NC(C)=O)cc2s1)SCC	96.5% (active)
CCOc1ccc2c(c1)n([O-])c1cc(Br)ccc1[n+]2=O	49%
CCCCC(CCCC)=NNC(=S)SC	-27.6%
COc1ccc2c(c1)CCc1c(CO)c(COC(=O)NC(C)C)n(C)c1-2	93.5% (active)
CSc1cc2c(cc1N)Cc1ccccc1-2	88.7% (active)
O=C1C=C(c2ccccc2)OC(c2ccccc2)C1 (stereo not given)	-38.4%
CCOc1ccc2nc([NH-])sc2c1.CCOc1ccc2nc([NH-])sc2c1.[Cl][Pt+2][Cl]	17.9%
Cc1nc2c(Cl)nc(Cl)nc2s1	95.5% (active)
Cc1cc(O)n(Cc2ccccc2)c(=O)c1	-4.75%
NCCC1=CCCCC1	35.6%
CCOC(=O)/C(=C\n1c(=O)sc2ccccc21)C(=O)c1ccccc1	19.5%
Cc1ccc(S(=O)(=O)Nc2ccccc2C=O)cc1	99% (active)
CC1COC(c2cn[nH]c2C(N)=O)C1O (stereo not given)	39.4%
